Assay outcomes: PubChem, National Center for Advancing Translational Sciences (NCATS)
HCV inhibitor: qHTS Assay for Inhibitors of Hepatitis C Virus (HCV). Huh7.5.1 HCVcc-Cre infection, luciferase reporter, 44 h. Potency, µM (doses to about 41.8 µM), for the others: at the top dose activity change, negative = inhibition, most hits filed as inhibitors. 340,000 tested, 3.4% active. AID 651820, 2012; active means well fitted inhibition curve with a large enough effect; inconclusive means small, poorly fitted or top-dose-only effect, or another doubt; inactive means no such curve, though single readings can be large or run the other way
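1,000 cells/well; 4 h culture; + compound; + HCVcc-Cre (~0.5 moi); 44 h; luciferase substrate, RT 15 min; read 15 sec.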
VACV mCherry inh: qHTS for Stage-Specific Inhibitors of Vaccinia Orthopoxvirus: mCherry Reporter Primary qHTS. Vaccinia virus mCherry reporter infection, fluorescence. AID 720579, 2013. 310,000 tested, 0.63% active. Potency, µM (doses to about 36.5 µM), for inactives: at the highest dose activity change, negative = inhibition, hits mostly inhibitors; calls by dose curve; tested in A549 cells; further: nearly all actives have a fitted effect of over 35% in size
Vaccinia Venus: qHTS for Stage-Specific Inhibitors of Vaccinia Orthopoxvirus: Venus Reporter Primary qHTS. AID 720580, 2013. Vaccinia virus Venus reporter expression, fluorescence. 330,000 tested, 0.46% active. Potency, µM (doses to about 36.5 µM), inactives show at the highest dose activity change, negative = inhibition, usual class: inhibitors; calls by dose curve; tested in A549 cells; further: nearly all actives have a fitted effect of over 30% in size
The depositor's hits bear a star; i = inactive; ? = inconclusive; . = no result shown; [ ] = another dose, or the depositor's remark. A selection: hits, their analogues and other compounds. The true share with any hit is near 3.3%. On the % scale 0 is the no-effect control and ±100 the full control effect; potency means the concentration at half of the fitted maximal effect.

SMILES	HCV inhibitor	VACV mCherry inh	Vaccinia Venus
CN(C(Cc1ccc(OS(=O)(=O)c2cccc3cnccc23)cc1)C(=O)N1CCN(c2ccccc2)CC1)S(=O)(=O)c1cccc2cnccc12 (stereo not drawn)	.	-3.7%	-8.6%
O=C(NCCSCc1ccc(Cl)cc1Cl)c1ccc(CN2CCOCC2)cc1	11.2µM*	-18.8%	?
CCN(CC)C(=O)CSc1nc2ccccc2c(=O)n1CC	-7.1%	.	-13.6%
CCC(=O)Nc1nnc(SCC(=O)NCC2CCCO2)s1 (stereo not drawn)	3.55µM*	-17.1%	-20.9%
CC1Cc2cc(S(=O)(=O)CCC(=O)Nc3ccc(F)cc3)ccc2N1C(=O)C1CC1 (stereo not drawn)	.	-5.4%	-8.0%
O=C(CCC(=O)N1CCOCC1)NCc1cccc(C(F)(F)F)c1	10.4%	.	.
COc1cc2c(cc1OC)C(c1ccc(-c3ccccc3Cl)o1)=NCC2	5.62µM*	.	.
O=c1oc2ccccc2cc1-c1csc(Nc2nc3c(F)cccc3s2)n1	12.6µM*	-18.6%	-3.3%
O=C(c1cccnc1)C1CCCN(Cc2ccc3c(c2)CN(C(=O)c2cnccn2)CCO3)C1 (stereo not drawn)	.	-3.8%	2.8%
COc1ccc(Cn2c(=O)[nH]c3cc(C(=O)NCCC(C)C)ccc3c2=O)cc1	.	-16.4%	-10.6%
Cc1nc(NCc2c(C)nn(C)c2Cl)sc1-c1ccn(CC2COc3ccccc3O2)n1 (stereo not drawn)	.	-24.1%	-12.9%
Oc1[nH]c2ccccc2c1N=NC(=S)N1CCOCC1	8.91µM*	.	.
CCCCCCN1C[C@H](n2cc(-c3ccc(F)cc3)nn2)[C@@H](O)C[C@@H]1c1ccc(C)cc1	.	28.2µM*	?
O=C(Nc1ccccc1)Nc1ccc(Cl)c(S(=O)(=O)N2CCOCC2)c1	?	i	-21.1%
CC1CCN(CCCCOc2cccc(Br)c2)CC1	?	-2.1%	-28.6%
C[C@@H]1c2ccccc2N2C[C@H](Cc3ccc(C(=O)c4ccccc4)cc3)C[C@@H]12	.	-2.3%	-12.7%
CN(CCO)C(=O)c1cn(C2CCN(Cc3cccc4ccccc34)CC2)nn1	.	-10.4%	-6.4%
Cc1cc(C(C)(C)C)cc(C)c1CCNC(=O)c1ccc[n+]([O-])c1	?	10µM*	25.3%
COc1cccc(NC(=O)CN2C(=O)CSc3ccc(S(=O)(=O)N4CCCC4)cc32)c1	.	3.1%	4.1%
COc1ccc(CN2C[C@H](Sc3nc4ccccc4[nH]3)C[C@H]2C(=O)N(C)C)c2ccccc12	.	-16.9%	-1.4%
CCOC(=O)CSc1nc2cc3c(cc2c(=O)n1Cc1ccc(C(=O)NCCc2ccc(OC)c(OC)c2)cc1)OCO3	.	-8.1%	-10.1%
C=CCNc1nc(-c2cc3ccccc3o2)cs1	?	-16.4%	-23.8%
CN1CCC(=O)N(CCOc2ccccc2)CC1	7.1%	-2.8%	-13.6%
NCCCN(Cc1ccc(Cl)cc1)c1ccc(Br)cn1	.	-5.1%	-14.6%
O=C(COc1c(F)c(F)c(C(F)(F)F)c(F)c1F)Nc1ccc(N2CCOCC2)c(Cl)c1	0.4%	i	-17.7%
SMILES	HCV inhibitor	VACV mCherry inh	Vaccinia Venus
COC(=O)C1=C(C)NC(C)=C(C(=O)OCC(C)C)C1c1ccccc1[N+](=O)[O-] (stereo not drawn)	25.1µM*	?	-27.8%
O=C(CN1CCN(Cc2ccc3c(c2)OCO3)CC1)Nc1cc(S(=O)(=O)N2CCCC2)ccc1Cl	6.31µM*	-13.7%	-14.1%
Cc1ccc(S(=O)(=O)N2CCOCC2)cc1NC(=O)COc1cccc(-n2cnnn2)c1	4.6%	-26.7%	-16.9%
CCCCN(CC)C(=O)CSc1nc2ccccc2c(=O)n1CC1COc2ccccc2O1 (stereo not drawn)	10µM*	.	.
CCCCCCN1C[C@H](n2cc(C3CC3)nn2)[C@@H](O)C[C@@H]1c1ccccc1	.	?	11.2µM*
COCCCNC(=S)Nc1c(C)cc(C)cc1C	1.5%	i[7.34 µM]	4.8%[7.34 µM]
CCCCn1nc2cc(C(=O)NCc3ccccc3OC)ccc2c1OCC	3.55µM*	-6.9%	-4.6%
Cc1sc(NC(=O)c2cc(-c3ccccc3)nc3ccccc23)c(C(N)=O)c1C	12.6µM*	-17.5%	-17.2%
COc1ccc2nc(NC(=S)NC(=O)c3ccco3)sc2c1	-12.9%	-1.5%	-22.2%
CC(C)CCOc1ccc(C2(C)NC(=O)NC2=O)cc1 (stereo not drawn)	-1.5%	.	.
CCCn1nc(C(=O)Nc2cccc(S(=O)(=O)N3CCOCC3)c2)c2ccccc2c1=O	.	-2.7%	-10.7%
Nn1c(SCC(=O)Nc2ccccc2Oc2ccccc2)nnc1C1CC1	?	-18.2%	-8.3%
Cc1ccc(S(=O)(=O)N2CCOCC2)cc1C(=O)Nc1ccc(-c2cn3ccsc3n2)cc1	10µM*	?	-29.8%
COc1ccc(-c2nc(C(=O)NCC3CCCO3)cc3c2[nH]c2ccccc23)cc1 (stereo not drawn)	3.55µM*	?	-20.8%
Cc1ccc(C(C(=O)NC2CCCCC2)N(C)Cc2ccccc2)cc1 (stereo not drawn)	.	-14.5%	-10.0%
